Source: PubChem
KDM5B inhibitor: inhibitors of human KDM5B histone demethylase; AID 1347165; KDM5B demethylase, FDH-coupled NADH fluorescence (FDH is formaldehyde dehydrogenase); Potency, µM (top dose mostly 57.7 µM), actives largely listed as inhibitors; actives 2.6% (n = 220,000); Q9UGL1; active = well fitted inhibition curve with a large enough effect; note: 0% is about no effect; nearly all actives have a fitted effect of over 70% in size
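qHTS format, multiple compound concentrations. Buffer 50 mM HEPES pH 7.5/0.01% Tween-20; 200 nM KDM5BΔAP final; 10 min compound preincubation; substrate-mix levels 12.5 µM peptide, 25 µM α-KG, 0.25 mM NAD⁺; 30 min RT; ΔRFU.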
* hit, by the source's call; i = inactive. The full list was thinned out, with hits kept by preference. Potency is the fitted concentration of half-maximal effect.

SMILES	KDM5B inhibitor
C#C[C@H]1CN2CC[C@H]1C[C@@H]2CNC(=O)CC(C)(C)C	i
CN1CCN(C(=O)CCc2ccncc2)CC12CCNCC2	i
COc1ccc(-c2cc([C@H]3CN4CC[C@H]3C[C@@H]4CNC(=O)CSCC(=O)O)nc(C)n2)cc1OC	32µM*
CN1c2ncccc2CN(Cc2ccccc2)CC[C@H]1CO	32µM*
CSCC(=O)N1C[C@@H]2C[C@H](C1)c1ccc(-c3ccccc3CN(C)C)c(=O)n1C2	32µM*
COc1ccc(-c2cc([C@H]3CN4CC[C@H]3C[C@@H]4COC(=O)NC3CCCCC3)nc(C)n2)cc1	i
O=C(c1ccncc1)N1CC2CCC(C1)N2Cc1ccccc1	i
CSCC(=O)Nc1ccc(=O)n2c1[C@@H]1C[C@@H](CN(C(=O)NC3CCCCC3)C1)C2	i
N#Cc1ccc(C(=O)N2C[C@@H]3C[C@H](C2)c2c(-c4cccs4)ccc(=O)n2C3)cc1	i
COc1cc2c(cc1CCc1ccccc1)N(C(=O)COc1ccccc1)CC21CCN(C(C)=O)CC1	i
O=C1CO[C@H]2CN(Cc3cccnc3)C[C@H]2N1	i
COc1ccc(NC(=O)NC[C@H]2C[C@@H]3CCN2C[C@@H]3c2cc(-c3ccc(OC)c(OC)c3)nn2C)cc1	i
Cc1noc(C)c1C(=O)N1C2CCC1CN(C(C)C)C2	i
CCn1ccc(C(=O)N2CCC3(CC2)c2nccn2-c2ccccc2CN3CC(C)C)n1	i
OCC1CN(c2ncccn2)CC12CCNCC2 (centres undefined)	32µM*
O=C1NC[C@H]2CN(Cc3nccs3)CCN12	i
COc1cc2c(cc1OCC1CC1)NC(=O)C21CCN(c2ncc(F)cn2)CC1	i
Cc1nc(-c2ccc(N(C)C)cc2)cc([C@H]2CN3CC[C@H]2C[C@@H]3COC(=O)Nc2ccc(C(C)C)cc2)n1	i
O=C1CO[C@H]2CN(C3CCOCC3)C[C@H]2N1Cc1ccccn1	i
CN1CCC(N2C[C@@H]3OCC(=O)N[C@@H]3C2)CC1	i
COc1ccc(-c2cc([C@H]3CN4CC[C@H]3C[C@@H]4COC(=O)NC(C)C)n(C)n2)cc1	i
O=C1Nc2ccccc2C12CCN(Cc1ccc(C(F)(F)F)cc1)CC2	i
COc1ccccc1CCC(=O)N1CCC2(CC1)NCc1ccccc1-n1ccnc12	i
Cn1cc(C(=O)NC2CCCCCCC2)c2ccccc21	i
Cc1ccccc1-c1ccc2n(c1=O)C[C@H]1C[C@@H]2CN(C(=O)NC(C)C)C1	35µM*
SMILES	KDM5B inhibitor
Cc1cc(S(=O)(=O)N2[C@H]3CC[C@@H]2c2cnc(-c4ccccc4)nc2C3)ccc1F	i
COc1cc2c(cc1OCC1CC1)NC(=O)C21CCN(c2nccc(C(F)(F)F)n2)CC1	22µM*
Nc1cccc(-c2cn(C[C@H]3CC4CCN3C[C@@H]4C(=O)Nc3ccccc3)nn2)c1 (some centres undefined)	i
O=C(NC[C@H]1C[C@@H]2CCN1C[C@@H]2CN1CCC(Cc2ccccc2)CC1)Nc1ccccc1	i
CN1CCN(C(=O)Cc2cccn2-c2ccc(Cl)cc2)CC1	i
CCOC(=O)c1ccc(N2CC3CCC(C2)N3CC(F)(F)F)nn1	i
COc1ccc(-c2ccc3n(c2=O)C[C@H]2C[C@@H]3CN(S(C)(=O)=O)C2)cc1	40µM*
FC(F)(F)CN1C2CCC1CN(c1cnc3ccccc3c1)C2	100µM*
COc1ccc(-c2cc([C@H]3CN4CC[C@H]3C[C@@H]4CNC(=O)NC3CCCCC3)n(C)n2)cc1	i
COc1cccn(CC(=O)N2CCN(C)C3(CCNCC3)C2)c1=O	13µM*
FC(F)(F)CN1C2CCC1CN(c1nnc(Cl)c3ccccc13)C2	i
CC(=O)NC[C@H]1C[C@@H]2CCN1C[C@@H]2c1cc(-c2ccc(F)cc2)nc(C)n1	i
Cc1ccc(CC(=O)N2CCN(C3CCN(Cc4cccnc4)C3=O)CC2)cc1 (centres undefined)	i
O=C(c1ccn[nH]1)N1[C@H]2CC[C@@H]1c1cnc(-c3ccccc3)nc1C2	i
O=C1Nc2ccccc2CC12CCN2Cc1ccccn1 (centres undefined)	i
C#C[C@H]1CN2CC[C@H]1C[C@@H]2CNCc1ccc(OC)cc1	i
CCS(=O)(=O)N1CC(COC)C2(CCNCC2)C1 (centres undefined)	i
O=[S+]1([O-])NC2(CCN(Cc3ccncc3)C2)COc2ccncc21 (centres undefined)	40µM*
COc1ccc(C(=O)NC[C@H]2C[C@@H]3CCN2C[C@@H]3c2cc(-c3ccc(F)cc3)nn2C)cc1	i
O=[S+]1([O-])NC2(CCN(Cc3ccccn3)C2)COc2ccncc21 (centres undefined)	i
Cc1ncc2c(n1)C[C@@H]1CC[C@H]2N1C(=O)CCCc1ccccc1	i
Cc1nc(-c2ccc(C(F)(F)F)cc2)cc([C@H]2CN3CC[C@H]2C[C@@H]3CNC(=O)CCCC(=O)O)n1	i
